Measured values as given in PubChem BioAssay (NCATS).
Results filed as inconclusive are left out. Values without a mark were called inactive. Calls come from the whole dose curve; as a rule, active = well fitted cell-killing curve with a large enough effect; inconclusive = small, poorly fitted or top-dose-only effect; inactive = flat fitted curve, though single readings scatter.

assay: qHTS of pediatric cancer cell lines to identify multiple opportunities for drug repurposing: Primary screen for BT-12 cells (AID 1347101); conditions: BT-12 viability, CellTiter-Glo luminescence, 48 h; series mostly up to 57.3 µM; activity change, negative = cytotoxic: at the top concentration;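 note: plate controls were DMSO for no effect and bortezomib positive control for full effect; nearly all actives have a fitted effect of over 25% in size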
Outline: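 Cells (500-1,000/well) rested 5 h, then received compounds for 48 h; metabolically active cells were measured by CellTiter-Glo luminescence. Final concentrations spanned up to 46 µM (MIPE, 11-point) or 0.59 nM-46 µM (NPC, 8-point) in primary screens, 11-point in follow-ups.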

SMILES	activity change, negative = cytotoxic
O=C(CN1CCN(Cc2ccc3c(c2)OCO3)CC1)N1c2ccccc2Sc2ccccc21	-8.26%
NS(=O)(=O)Cc1noc2ccccc12	8.4%
OC[C@H]1O[C@@H](Oc2ccc(O)cc2)[C@H](O)[C@@H](O)[C@@H]1O	1.43%
NCc1ccccc1Sc1ccccc1CO	-6.02%
CCC1NC(=O)c2cc(S(N)(=O)=O)c(Cl)cc2N1 (stereo unspecified)	7.38%
CC(=O)NO	0.0468%
O=C(Nc1ccc([N+](=O)[O-])cc1)Nc1ccc([N+](=O)[O-])cc1	2.55%
C#C[C@]1(O)CC[C@H]2[C@@H]3CCC4=CC(=O)CC[C@@H]4[C@H]3CC[C@@]21CC	-1.74%
Cc1ncc(CO)c(C=O)c1O	4.67%
Nc1ccc(S(=O)(=O)NCc2ccccc2)cc1	2.59%
CCCCCCCCCCCCSCCOCCO	-4.13%
O=C(O)CCNC(=O)c1ccccc1	4.73%
OCc1ccccn1	-2.76%
NS(=O)(=O)c1ccc(Cl)c(S(N)(=O)=O)c1	-1.1%
CCCN(CCC)S(=O)(=O)c1ccc(C(=O)O)cc1	7.22%
COc1ccc2c(c1)c1c3n2CCN(C)C3=NCC1	5.49%

SMILES	activity change, negative = cytotoxic
CCN(CC)CCOc1ccccc1C(=O)CCc1ccccc1	-20.8%
CCN[C@@H]1C[C@H](N)[C@@H](OC2OC(CN)=CCC2N)[C@H](O)[C@H]1O[C@H]1OC[C@](C)(O)[C@H](NC)[C@H]1O (stereo partly specified)	7.6% [at 0.745 µM]
O=C(O)P(=O)(O)O	6.03%
COc1cc(NS(=O)(=O)c2ccc(N)cc2)ncn1	19.2%
Cc1ccc(S(=O)(=O)NC(=O)NC2CCCC2)cc1	5.99%
O=[N+]([O-])c1cccc(S(=O)(=O)NCCNS(=O)(=O)c2cccc([N+](=O)[O-])c2)c1	-11.3%
c1ccc(-c2nc[nH]c2-c2ccccc2)cc1	-6.06%
CCc1ccc(C(=O)C(C)CN2CCCCC2)cc1 (stereo unspecified)	-15%
C=C[C@@]1(C)CC(=O)[C@]2(O)[C@@]3(C)[C@@H](O)CCC(C)(C)[C@@H]3[C@H](O)[C@H](OC(C)=O)[C@@]2(C)O1	5.61%
CN1CCN(C2=Nc3ccccc3Sc3ccc(Cl)cc32)CC1	-10.3%
CCN(CC)CCNC(=O)COc1ccc(OC)cc1	-4.32%
CCCCCCCCCCCCCC(=O)OC(C)C	12.4%
Cc1nc(-c2ccc(Cl)cc2)oc1COC(C)(C)C(=O)O	4.52%
O=C(O)CCc1nc2ccccc2[nH]1	1.14%
CCOc1ccc(NC(C)=O)cc1	-4.53%
